# From the supplement of paper PMC12282887
# ± gives the standard deviation of the averaged measurements.
# Tests used:
# Assay in all cases: promoter activity interaction Z-score (Lux/OD deviation from empty-vector control); higher = stronger promoter induction by the compound
# [1] = test system: E. coli BW25113 acrABp lux reporter
# Outline: (§1)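 E. coli BW25113 (wild type or marA, soxS or rob deletion) carrying low-copy luxCDABE promoter reporters grew in 40 µl LB Lennox in 384-well plates at 37°C. Each compound was tested at four 1:2 dilutions in biological duplicates. OD600 and luminescence were read every 30 min for 12 h. Areas were taken over 0–8 h (wild type) or 1–9 h (mutants), and wells below 10% of median growth area were removed. The score is the Z-transformed residual of growth-normalised luminescence fitted against the empty-vector control.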
# [2] = test system: E. coli BW25113 micFp lux reporter
# Outline: as §1
# [3] = test system: E. coli BW25113 ompFp lux reporter
# Outline: as §1
# [4] = test system: E. coli BW25113 robp lux reporter
# Outline: as §1
# [5] = test system: E. coli BW25113 soxSp lux reporter
# Outline: as §1
# [6] = test system: E. coli BW25113 tolCp lux reporter
# Outline: as §1
# [7] = 4.8 µg/ml, genetic background: wild type
# [8] = 4.8 µg/ml, genetic background: ΔmarA
# [9] = 4.8 µg/ml, genetic background: Δrob
# [10] = 4.8 µg/ml, genetic background: ΔsoxS
# [11] = 9.5 µg/ml, genetic background: wild type
# [12] = 9.5 µg/ml, genetic background: ΔmarA
# [13] = 9.5 µg/ml, genetic background: Δrob
# [14] = 9.5 µg/ml, genetic background: ΔsoxS
# [15] = 19 µg/ml, genetic background: wild type
# [16] = 19 µg/ml, genetic background: ΔmarA
# [17] = 19 µg/ml, genetic background: Δrob
# [18] = 19 µg/ml, genetic background: ΔsoxS
# [19] = 38.1 µg/ml, genetic background: wild type
# [20] = 38.1 µg/ml, genetic background: ΔmarA
# [21] = 38.1 µg/ml, genetic background: Δrob
# [22] = 38.1 µg/ml, genetic background: ΔsoxS
smiles,measurement,setting,value
NC(N)=S [Thiourea],promoter activity interaction Z-score,[1]; [7],-0.187 ± 0.18
same,promoter activity interaction Z-score,[1]; [8],-0.399 ± 0.26
same,promoter activity interaction Z-score,[1]; [9],-0.36 ± 0.23
same,promoter activity interaction Z-score,[1]; [10],-0.569 ± 0.35
same,promoter activity interaction Z-score,[1]; [11],-0.18 ± 0.14
same,promoter activity interaction Z-score,[1]; [12],0.241 ± 0.33
same,promoter activity interaction Z-score,[1]; [13],0.0155 ± 0.17
same,promoter activity interaction Z-score,[1]; [14],-0.239 ± 0.4
same,promoter activity interaction Z-score,[1]; [15],-0.0387 ± 0.081
same,promoter activity interaction Z-score,[1]; [16],-0.48 ± 0.68
same,promoter activity interaction Z-score,[1]; [17],-0.186 ± 0.13
same,promoter activity interaction Z-score,[1]; [18],-0.351 ± 0.079
same,promoter activity interaction Z-score,[1]; [19],-0.113 ± 0.22
same,promoter activity interaction Z-score,[1]; [20],-0.12 ± 0.22
same,promoter activity interaction Z-score,[1]; [21],0.24 ± 0.064
same,promoter activity interaction Z-score,[1]; [22],-0.0892 ± 0.19
same,promoter activity interaction Z-score,[2]; [7],-0.235 ± 0.23
same,promoter activity interaction Z-score,[2]; [8],-0.0756 ± 0.059
same,promoter activity interaction Z-score,[2]; [9],-0.0669 ± 0.076
same,promoter activity interaction Z-score,[2]; [10],-0.189 ± 0.15
same,promoter activity interaction Z-score,[2]; [11],0.261 ± 0.46
same,promoter activity interaction Z-score,[2]; [12],-0.0468 ± 0.13
same,promoter activity interaction Z-score,[2]; [13],-0.0323 ± 0.16
same,promoter activity interaction Z-score,[2]; [14],0.0238 ± 0.19
same,promoter activity interaction Z-score,[2]; [15],-0.293 ± 0.083
same,promoter activity interaction Z-score,[2]; [16],-0.144 ± 0.073
same,promoter activity interaction Z-score,[2]; [17],-0.0798 ± 0.19
same,promoter activity interaction Z-score,[2]; [18],-0.203 ± 0.18
same,promoter activity interaction Z-score,[2]; [19],-0.442 ± 0.33
same,promoter activity interaction Z-score,[2]; [20],-0.164 ± 0.059
same,promoter activity interaction Z-score,[2]; [21],-0.0862 ± 0.063
same,promoter activity interaction Z-score,[2]; [22],-0.341 ± 0.12
same,promoter activity interaction Z-score,[3]; [7],0.0411 ± 0.63
same,promoter activity interaction Z-score,[3]; [8],0.273 ± 0.023
same,promoter activity interaction Z-score,[3]; [9],0.0473 ± 0.84
same,promoter activity interaction Z-score,[3]; [10],-0.209 ± 0.4
same,promoter activity interaction Z-score,[3]; [11],0.331 ± 0.68
same,promoter activity interaction Z-score,[3]; [12],0.292 ± 0.32
same,promoter activity interaction Z-score,[3]; [13],0.271 ± 0.042
same,promoter activity interaction Z-score,[3]; [14],-0.0695 ± 0.25
same,promoter activity interaction Z-score,[3]; [15],0.307 ± 0.13
same,promoter activity interaction Z-score,[3]; [16],0.189 ± 0.15
same,promoter activity interaction Z-score,[3]; [17],-0.133 ± 0.22
same,promoter activity interaction Z-score,[3]; [18],-0.0487 ± 0.067
same,promoter activity interaction Z-score,[3]; [19],0.484 ± 0.11
same,promoter activity interaction Z-score,[3]; [20],0.567 ± 0.37
same,promoter activity interaction Z-score,[3]; [21],0.804 ± 0.41
same,promoter activity interaction Z-score,[3]; [22],0.352 ± 0.25
same,promoter activity interaction Z-score,[4]; [7],0.198 ± 0.54
same,promoter activity interaction Z-score,[4]; [8],-0.278 ± 0.4
same,promoter activity interaction Z-score,[4]; [9],-0.498 ± 0.88
same,promoter activity interaction Z-score,[4]; [10],-0.368 ± 0.72
same,promoter activity interaction Z-score,[4]; [11],0.517 ± 0.91
same,promoter activity interaction Z-score,[4]; [12],0.53 ± 0.53
same,promoter activity interaction Z-score,[4]; [13],-0.0465 ± 0.47
same,promoter activity interaction Z-score,[4]; [14],-0.206 ± 0.084
same,promoter activity interaction Z-score,[4]; [15],0.0253 ± 0.099
same,promoter activity interaction Z-score,[4]; [16],-0.564 ± 0.03
same,promoter activity interaction Z-score,[4]; [17],-0.172 ± 0.36
same,promoter activity interaction Z-score,[4]; [18],-0.633 ± 0.39
same,promoter activity interaction Z-score,[4]; [19],0.15 ± 0.3
same,promoter activity interaction Z-score,[4]; [20],-0.571 ± 0.48
same,promoter activity interaction Z-score,[4]; [21],0.0676 ± 0.18
same,promoter activity interaction Z-score,[4]; [22],-0.509 ± 0.51
same,promoter activity interaction Z-score,[5]; [7],-0.265 ± 0.12
same,promoter activity interaction Z-score,[5]; [8],-0.27 ± 0.0046
same,promoter activity interaction Z-score,[5]; [9],-0.311 ± 0.21
same,promoter activity interaction Z-score,[5]; [10],-0.36 ± 0.21
same,promoter activity interaction Z-score,[5]; [11],-0.21 ± 0.083
same,promoter activity interaction Z-score,[5]; [12],-0.161 ± 0.02
same,promoter activity interaction Z-score,[5]; [13],-0.36 ± 0.053
same,promoter activity interaction Z-score,[5]; [14],-0.318 ± 0.36
same,promoter activity interaction Z-score,[5]; [15],-0.205 ± 0.22
same,promoter activity interaction Z-score,[5]; [16],-0.41 ± 0.026
same,promoter activity interaction Z-score,[5]; [17],-0.292 ± 0.098
same,promoter activity interaction Z-score,[5]; [18],-0.397 ± 0.33
same,promoter activity interaction Z-score,[5]; [19],-0.492 ± 0.0079
same,promoter activity interaction Z-score,[5]; [20],-0.464 ± 0.087
same,promoter activity interaction Z-score,[5]; [21],-0.389 ± 0.024
same,promoter activity interaction Z-score,[5]; [22],-0.476 ± 0.5
same,promoter activity interaction Z-score,[6]; [7],-0.648 ± 0.31
same,promoter activity interaction Z-score,[6]; [8],-0.358 ± 0.66
same,promoter activity interaction Z-score,[6]; [9],0.771 ± 0.35
same,promoter activity interaction Z-score,[6]; [10],-0.943 ± 0.29
same,promoter activity interaction Z-score,[6]; [11],-0.618 ± 1.8
same,promoter activity interaction Z-score,[6]; [12],0.4 ± 0.71
same,promoter activity interaction Z-score,[6]; [13],0.609 ± 0.4
same,promoter activity interaction Z-score,[6]; [14],-0.368 ± 0.54
same,promoter activity interaction Z-score,[6]; [15],-0.0827 ± 0.073
same,promoter activity interaction Z-score,[6]; [16],-0.203 ± 0.14
same,promoter activity interaction Z-score,[6]; [17],-0.414 ± 0.69
same,promoter activity interaction Z-score,[6]; [18],0.14 ± 0.66
same,promoter activity interaction Z-score,[6]; [19],0.133 ± 0.26
same,promoter activity interaction Z-score,[6]; [20],-0.216 ± 0.12
same,promoter activity interaction Z-score,[6]; [21],0.188 ± 0.21
same,promoter activity interaction Z-score,[6]; [22],-0.969 ± 1.2
